Bioassay records as filed in PubChem.
Sfp PPTase inh = blocks B. subtilis Sfp PPTase activity. Biochemical Sfp PPTase activity, qHTS. 3.5% of 310,000 active. Potency, µM, for inactives: largest response in the series, negative = inhibition, hits mostly inhibitors. Q9F4F7;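 also: the enzyme is Sfp with the accession as filed and its product quenches rhodamine fluorescence; 0% = enzyme reaction without inhibitor and -100% = no enzyme wells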
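Sfp 15 nM + cpd, 15 min RT; start w/ rhodamine-CoA 5 uM, BHQ-2-YbbR 12.5 uM (final); 50 mM Hepes pH 7.6, 10 mM MgCl2, 0.01% NP-40, 0.01% BSA; read 525/598 nm at 0 and 30 min.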
HP1b binding inh = HP1-beta chromodomain-methylated histone interaction inhibition. Potency, µM (highest dose often 114 µM), for the others: at the top dose activity change, negative = inhibition, actives largely listed as inhibitors. AID 540317. P83916. AlphaScreen HP1-beta / biotin-H3K9me3 peptide binding. 0.56% of 390,000 active; also: nearly all actives have a fitted effect of over 70% in size
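HP1-beta protein (50 nM final) preincubated 30 min at room temperature with biotinylated H3(1-18)K9me3 peptide (50 nM) in PBS pH 7.4, 0.01% Tween-20, then compound added for 30 min. AlphaScreen streptavidin donor/nickel chelate acceptor beads (10 ug/mL final), 30 min dark, luminescence read.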
JMJD2A Tudor = inhibitors of human JMJD2A Tudor domain. Potency, µM (highest dose often 114 µM), for inactives: at the highest dose activity change, negative = inhibition, actives largely listed as inhibitors. AlphaScreen JMJD2A-Tudor / H3K4me3 peptide binding. 4.4% of 390,000 active. O75164; also: % is scaled to controls: 0 for no effect and ±100 for the full control effect; nearly all actives have a fitted effect of over 50% in size
BAZ2B block = blocks human BAZ2B; 4.4% of 360,000 active; AID 504333; Potency, µM (top dose mostly 114 µM), for inactives: top-dose activity change, negative = inhibition, most hits filed as inhibitors; Q9UIF8; AlphaScreen BAZ2B-H3K14Ac peptide displacement; also: % is scaled to controls: 0 for no effect and ±100 for the full control effect; nearly all actives have a fitted effect of over 60% in size
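AlphaScreen displacement: compounds (up to 110uM) incubated 30 min at room temperature with a preformed 50 nM BAZ2B/50 nM biotinylated H3K14Ac peptide complex in PBS pH 7.4 with Tween-20. Donor and acceptor beads at 10 ug/mL final added, 20 min light-protected before reading.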
PLK1 PBD block = blocks phosphopeptide binding to human PLK1 polo-box domain | P53350 | Plk1 PBD binding of FITC phosphopeptide, fluorescence polarization | Potency, µM, for inactives: max response, negative = inhibition, hits mostly inhibitors | 2.8% of 360,000 active | AID 720504; also: series mostly up to about 57 µM; % is scaled to controls: 0 for no effect and ±100 for the full control effect; nearly all actives have a fitted effect of over 65% in size
G9a inh = blocks human histone lysine methyltransferase G9a | Q96KQ7 | G9a H3K9 monomethylation, AlphaScreen, 2 h | Potency, µM (highest dose often 102 µM), without a hit: top-dose activity, negative = inhibition, actives largely listed as inhibitors | 8.8% of 350,000 active | AID 504332; also: % is scaled to controls: 0 for no effect and ±100 for the full control effect; nearly all actives have a fitted effect of over 75% in size
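Quantitative HTS format: methyltransferase activity on a biotin-tagged H3K9 peptide is measured by AlphaScreen, using a rabbit anti-monomethyl-H3K9 antibody with streptavidin donor and anti-IgG acceptor beads. Final levels are 20 nM enzyme, 500 nM peptide, 20 uM SAM; 2 h RT.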
* hit, by the source's call; u = inconclusive; x = no result shown; [ ] = another dose, or the depositor's remark. This is a sample that favours compounds with a hit; in the whole collection about 12% have one here. Calls follow the shape of the dose curve; as a rule, active = well fitted curve in the direction sought with a large enough effect; inconclusive = small, poorly fitted or top-dose-only effect, or another doubt; inactive = no such curve, though single readings can be large; an effect the other way counts as inactive or inconclusive. Potency is read from the fitted curve at half-maximal effect.

SMILES	Sfp PPTase inh	HP1b binding inh	JMJD2A Tudor	BAZ2B block	PLK1 PBD block	G9a inh
COCCSc1nnc(NC(=O)COC)s1	2.7%	24.8%	-10.4%	-7.0%	-9.9%	-47.8%[2.33 µM]
CCSc1ncc(Cl)c(C(=O)Nc2sc(C(C)=O)c(C)c2C(=O)OC)n1	x	3.3%	-26.4%	-14.1%	x	-3.5%[59 µM]
COC(=O)N1C(=O)[C@@](c2ccccc2)(C2CCCC2)N1C(=O)OC	-1.3%	30.4%	-21.7%	2.0%	u	x
Cc1ccc2[nH]c(=O)c(CN(Cc3cccs3)C(=S)NCc3ccco3)cc2c1	50.1µM*	-4.7%	0.0%	-11.4%	-15.4%	9.3%[59 µM]
Cc1ccc(-n2c(N)c(C#N)c(-c3ccccc3)c(C#N)c2=O)cc1	23.6%	33.2%	-15.5%	13.1%	2.2%	-1.1%[59 µM]
COc1ccc(C2C(C(C)=O)=C(O)C(=O)N2CCc2c[nH]c3ccccc23)cc1OC (stereo not given)	-5.8%	26.7%	-14.6%	-32.9%	1.1%	25.1µM*
Cc1ccc(N=Nc2c(C)[nH]n(-c3ccccc3)c2=O)c(C)c1	-19.0%	22.4µM*	11.2µM*	12.8%	8.44µM*	-13.5%
CC1(Oc2cccc(C#N)c2)CCN(Cc2csc3ccccc23)C1 (stereo not given)	x	x	x	x	-5.4%	x
O=C(NNc1cccc(Cl)c1)c1cccnc1Oc1ccccc1	-4.6%	35.6%	5.3%	-4.5%	1.4%	15.8µM*
COC(=O)c1c(NC(C)=O)sc2c1CCCCC2	56.2µM*	-13.4%	-12.5%	u	u	8.91µM*
O=C(Nc1ccc(NC(=O)c2ccco2)cc1)c1cnccn1	3.6%	21.1%	-12.1%	26.8%	-3.3%	9.6%[59 µM]
N#Cc1ccc(/C=C(\C(=O)C(=O)O)c2ccc3ccccc3n2)cc1	-6.2%	30.1%	1.4%	79.4µM*	-12.6%	-17.2%[12.7 µM]
COc1ccc(C2=NN(CC(=O)NCCc3ccc(OC)c(OC)c3)C(=O)CC2)cc1	x	20.9%	-6.4%	2.3%	x	-29.3%[59 µM]
CC(C)c1ccc(/C=N/n2c(COc3ccccc3)n[nH]c2=S)cc1	-21.7%	39.8µM*	35.5µM*	u	23.8µM*	50.1µM*
CCOC(=O)Cc1nn(C)c(=O)c2ccccc12	19.3%	6.5%	-1.8%	4.0%	-4.3%	-4.8%[59 µM]
COc1ccc(Nc2ccc(S(=O)(=O)N3CCCCC3)cc2[N+](=O)[O-])cc1Cl	8.3%	u	5.62µM*	8.91µM*	-4.4%	7.08µM*
COc1ccc(C)cc1NC(=O)COC(=O)c1c(C)nn(-c2ccccc2)c1C	x	35.9%	-9.4%	13.7%	4.6%	-15.2%[12.7 µM]
COc1ccc(C(=O)NCCCCCC(=O)N/N=C/c2ccco2)cc1OC	-5.2%	19.2%	-14.3%	1.0%	-5.6%	-8.1%
O=C(NCCCCCCNC(=O)c1ccncc1)c1ccncc1	-0.8%	25.9%	-8.3%	12.5%	-1.9%	x
Cc1cccc(C)c1Nc1c(-c2ccc(N3CCOCC3)cc2)nc2cnccn12	-6.1%	0.7%	u	-32.1%	-7.3%	u
COc1ccccc1-c1ccc(/C=C2/C=C(C)OC2=O)o1	u	-13.0%	u	u	u	15.8µM*
C/C(CCN1CCCCc2nc(C)c(C)cc21)=N\OC[C@@H](O)COCc1ccco1	13.3%	x	x	x	x	x
O=C(CN1CCN(c2ccccc2F)CC1)N1CCc2ccccc21	9.1%	0.3%	-8.8%	-14.4%	-15.3%	10.4%
CCCCn1c2ccc(F)cc2c2nnc(SCCN3CCOCC3)nc21	56.2µM*	26.2%	-17.6%	-5.7%	u	39.8µM*
COc1cc2[nH]c(=S)n(NC(=O)CC(C)C)c(=O)c2cc1OC	u	-2.1%	3.55µM*	u	-4.3%	3.98µM*
COC(=O)N1[C@H](C)C=C[C@]1(Cc1ccccc1)C(=O)NCc1ccc(C)o1	44.7µM*	x	x	x	x	x
